Screening results as filed in PubChem.
Shown are actives, neighbours in structure and some others; about 2% of the full set was active somewhere.
S1P4 antag: blocks the human S1P4 receptor; O95977; AID 1510; inhibition, % at 4.98 µM; S1P4-expressing cells, antagonist mode, reporter read-out; 220,000 tested, 0.26% active; in the data active = inhibition above about 29%;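 note: 0% = wells stimulated with agonist and 100% = vehicle wells without agonist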
Target sequence (O95977 whole entry, looked up): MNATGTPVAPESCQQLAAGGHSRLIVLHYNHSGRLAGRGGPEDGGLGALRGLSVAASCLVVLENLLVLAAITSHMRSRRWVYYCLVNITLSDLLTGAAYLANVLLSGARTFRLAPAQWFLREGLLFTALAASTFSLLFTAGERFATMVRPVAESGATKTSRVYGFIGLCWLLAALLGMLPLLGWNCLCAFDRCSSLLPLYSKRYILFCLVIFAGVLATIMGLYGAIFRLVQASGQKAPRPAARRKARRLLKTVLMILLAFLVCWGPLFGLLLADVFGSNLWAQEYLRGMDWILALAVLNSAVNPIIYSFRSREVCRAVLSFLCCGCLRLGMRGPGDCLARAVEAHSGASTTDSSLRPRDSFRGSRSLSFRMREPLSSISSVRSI
EP2 antag: blocks the human prostaglandin E2 receptor EP2; P43116; 260,000 tested, 0.52% active; inhibition, % at 25 µM; C6 glioma cells expressing human EP2, cAMP TR-FRET; cells stimulated with saturating PGE2; AID 1422;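 active = percent inhibition above 40 after rounding to a whole number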;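 note: rat C6 glioma host cells with rolipram phosphodiesterase inhibitor present; the protocol text gives 20 µM as final concentration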
S1P3 antag: antagonists of human S1P3 receptor | AID 485 | Q99500 | 170,000 tested, 0.27% active | inhibition, % at 4.98 µM | CHO S1P3 NFAT-BLA reporter, FRET fluorescence, antagonist mode;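 active = inhibition above the plate cutoff, the mean inhibition of test wells on that plate plus 3 SD, cut at about 28% in these data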;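 note: cells challenged with S1P at its EC80 of 0.8 µM; blue over green emission ratio from cleaved BLA substrate after 4 h stimulation; 0% = S1P-stimulated wells and 100% = unstimulated DMSO-only wells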
S1P4 agonist: activates the human S1P4 receptor; S1P4-expressing cell line, agonist reporter assay; activation, % at 4.98 µM; 220,000 tested, 0.35% active; AID 1509; in the data active = activation above about 11%;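 note: 0% = DMSO vehicle and 100% = reference agonist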
EP2 modulator: modulators of human EP2 prostaglandin E2 receptor; P43116; EP2-expressing cells, cAMP HTRF FRET, PGE2 co-stimulation; induction, % at 25 µM; 260,000 tested, 0.83% active; AID 940;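 active = compounds whose cAMP rise, as percent of the full-agonist control response, exceeds 60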;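 note: rat C6 glioma line stably carrying human EP2 under a CMV promoter; the protocol text gives 20 µM as final concentration; 100% = response of wells given 1 µM PGE2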
The depositor's hits bear a star; nt = no result shown; ! = repeats disagree.

SMILES | S1P4 antag | EP2 antag | S1P3 antag | S1P4 agonist | EP2 modulator
COC[C@]12CN(C=O)C3[C@@H]4[C@H](OC)C1[C@]3(C1CC3(O)C(OC)C(O)C4(OC(C)=O)C1C3OC(=O)c1ccccc1)[C@@H](OC)C[C@H]2O (stereo not given in full) | nt | 10 | nt | nt | -12
CCCCC[CH2][Hg][n+]1c[nH]c2nc(N)[nH]c(=S)c21 | nt | 100* | nt | nt | -28
CCOC(=O)C1(c2ccccc2)CCN(CC(=O)Nc2cccc3ccccc23)CC1 | -9 | 6 | -2 | 1 | 63*
Cc1cc(C)c(O)c(CN2C3CCC2CC(O)(c2ccccc2F)C3)c1 (stereo not given) | nt | 4 | nt | nt | 4
CCCC(=O)NC(Oc1ccc(C(C)=O)cc1)C(Cl)(Cl)Cl (stereo not given) | 8 | 6 | -2 | 1 | -10
CN1CCN(C(=O)COc2cccc3ccccc23)CC1 | nt | 16 | nt | nt | -52
C[C@@H](O)CN(CCN(C[C@@H](C)O)C[C@@H](C)O)C[C@@H](C)O.O=[N+]([O-])O.[Cu] | nt | 41* | nt | nt | 14
O=C1NC(=O)C(=Cc2ccc(-c3cc(Cl)ccc3[N+](=O)[O-])o2)C(=O)N1 | -9 | 42* | 11 | 1 | -59
Cc1cc2c(C(C)C)c(O)c(O)c(C=O)c2c(O)c1-c1c(C)cc2c(C(C)C)c(O)c(O)c(C=O)c2c1O | 32*! | 47*! | 15 | 1 | 7
O=C(O)C[C@@H]1NCc2cc3ccccc3nc21 | nt | 15 | nt | nt | -5
CC(C)c1ccc(N2C(=O)NC(=O)/C(=C/C=C/c3ccco3)C2=O)cc1 | -2 | 59* | -4 | 0 | -6
COC(=O)[C@@H]1C(=O)[C@H](C(=O)OC)[C@@H]2CC[C@H]1N2C | nt | 43* | nt | nt | 45
COc1ccccc1/C=C/CN1C2CCC1CC(O)(c1nccn1C)C2 (stereo not given) | nt | 7 | nt | nt | 11
C=CCSc1nc2ccccc2c(=O)n1-c1ccccc1C | nt | 5 | nt | nt | 78*
O=P(O)(OP(=O)(O)c1ccccc1)c1ccccc1 (tested in a mixture with another compound) | nt | 49* | nt | nt | 33
CSc1nc2ccccc2c(=O)n1-c1ccccc1C | nt | 10 | nt | nt | 49
O=[N+]([O-])c1cc(-c2ccc([As](=O)(O)O)cc2)ccc1[As](=O)(O)O | -13 | 47*! | -7 | 2 | -3
COc1cc2c3cc1Oc1cc(ccc1O)C[C@@H]1c4c(cc(OC)c(O)c4Oc4ccc(cc4)C[C@H]3N(C)CC2)CCN1C | -15 | 18 | 0 | -1 | -18
O=C(O)c1cc(N=Nc2ccc([As](=O)(O)O)cc2)ccc1O | nt | 43* | nt | nt | 33
CCOc1nc(NCc2ccco2)nc(N2CC3CC(C2)c2cccc(=O)n2C3)n1 (stereo not given) | nt | 4 | nt | nt | -37
Cc1nc(-c2ccccc2)c(CC(=O)N2CCCCC2CN2CCCCC2)s1 (stereo not given) | nt | 4 | nt | nt | -19
CCC1CCCCN1C(=O)CN1C2CCC1CC(O)(c1ccccn1)C2 (stereo not given) | nt | nt | nt | nt | -16
Cc1ccc(NC(=O)CN2C3CCC2CC(O)(c2ccco2)C3)cc1F (stereo not given) | nt | nt | nt | nt | -71
O=C(NC1(C(F)(F)F)Oc2ccccc2O1)N1CCC2(CC1)OCCO2 | 3 | 9 | nt | 1 | 17
Cc1cc2occ(CC(=O)N(CCN(C)C)C3CCN(C)CC3)c2cc1C | nt | 3 | nt | nt | -60
SMILES | S1P4 antag | EP2 antag | S1P3 antag | S1P4 agonist | EP2 modulator
COc1cc2c3c(c1OC)-c1cc(O)ccc1CC3NCC2 (stereo not given) | -5 | 10 | 11 | -1 | 16
CC(=O)Nc1ccc(C=C2C(=O)NC(=S)NC2=O)cc1 | nt | 12 | nt | nt | 10
O=C(NC1(C(F)(F)F)Oc2ccc(Cl)cc2O1)N1CCC2(CC1)OCCO2 (stereo not given) | 42* | 8 | nt | -6 | 8
CC1=C2C(=O)[C@H]3[C@@H](CC=C4C[C@@H](O)CC[C@@]43C)[C@@H]2CC[C@@]12O[C@@H]1C[C@H](C)CN[C@H]1[C@@H]2C | nt | 41* | nt | nt | 19
CN1CCc2cc(O)cc3c2[C@H]1Cc1ccc(O)c(O)c1-3 | nt | 102*! | nt | nt | 13
Cc1ccc2c(c1)C1CN(C)CCC1N2C(=O)COc1ccc(S(=O)(=O)N2CCOCC2)cc1 (stereo not given) | -2 | 8 | 76* | 0 | -7
CC[C@H]1CN2CCc3cc(OC)c(OC)cc3[C@@H]2C[C@@H]1C[C@H]1NCCc2c1[nH]c1ccc(O)cc21 | nt | 61* | nt | nt | -25
CN1CCC23CCCC[C@H]2C1Cc1ccc(O)cc13 (stereo not given in full) | nt | 12 | nt | nt | 19
CC1(C)C2C[C@@H](O)[C@]3(C)C(CC[C@@]4(C)[C@H](c5ccoc5)CC5OC543)[C@@]2(C)[C@@H](O)C[C@H]1O (stereo not given in full) | nt | 5 | nt | nt | 9
COc1cc2c3cc1Oc1c(O)c(OC)cc4c1[C@@H](Cc1ccc(cc1)Oc1cc(ccc1O)C[C@@H]3N(C)CC2)N(C)CC4 | nt | 48* | nt | nt | -7
CN1CCC2(CC1)CC(=O)c1cc(Cl)ccc1O2 | nt | 6 | nt | nt | -18
Cc1nc2ccccc2cc1C[N+]12CN3CN(CN(C3)C1)C2 | nt | 50* | nt | nt | 6
O=C1NC(=O)N(Cc2ccccc2)C(=O)/C1=C\c1ccco1 | 15 | 17 | -12 | 0 | -53
COc1ccc(C2=NCC(=O)N(CC(=O)NCc3cccs3)c3sc4c(c32)CCCC4)cc1 | nt | 5 | nt | nt | -52
CN(C)c1ccc(C=C2C(=O)NC(=S)NC2=O)cc1[N+](=O)[O-] | -20 | 8 | -4 | 0 | -19
COc1ccc(-c2nc(C)sc2CC(=O)N(CCN(C)C)C2CCCC2)cc1 | nt | 3 | nt | nt | -12
Oc1c(Cl)c(Cl)c(Cl)c(Cl)c1Cl (tested in a mixture with another compound) | nt | 65* | nt | nt | -21
CC(C)[C@]1(O)[C@@H](OC(=O)c2ccc[nH]2)[C@@]2(O)[C@@]3(C)C[C@]4(O)O[C@@]5([C@H](O)[C@@H](C)CC[C@@]35O)[C@@]2(O)[C@@]41C | nt | 51* | nt | nt | 6
Cn1ccnc1C1(O)CC2CCC(C1)N2CC(=O)Nc1ccc(F)cc1 (stereo not given) | nt | nt | nt | nt | -19
CO[C@H]1[C@H](O)[C@@H](O[C@@H]2[C@@H](Oc3cccc4c(O)c5c(=O)oc6ccc(C)c7c(=O)oc(c34)c5c67)O[C@@H](C)[C@H](O)[C@H]2O)O[C@@H](C)[C@@H]1O | nt | 44* | nt | nt | 8
O=C(O)C(O)(c1ccc(-c2ccccc2)cc1)c1ccc(-c2ccccc2)cc1 | nt | 41* | nt | nt | 12
COc1ccc(C[C@@H]2C(=O)N[C@H](C)C(=O)N(C)[C@@H]3C(=O)N(C)[C@@H](Cc4ccc(O)c(c4)Oc4ccc(cc4)[C@H]3O)C(=O)N[C@@H](C)C(=O)N[C@H](C)C(=O)N2C)cc1 | nt | 43* | nt | nt | 27
NS(=O)(=O)c1ccc(-c2ccc([As](=O)(O)O)cc2)cc1 | nt | 45* | nt | nt | 19
C=C(C)COc1cccc(CN2C3CCC2CC(O)(c2nccn2C)C3)c1 (stereo not given) | nt | 4 | nt | nt | -23
COC(=O)[C@@H]1[C@@H](C(=O)OC)C2(c3ccccc3-c3ccccc32)N(c2ccc(Cl)cc2)N1C#N | 24 | 11 | nt | -2 | -2
Cc1c([C@@H](C)[C@H]2NC[C@H](C)C[C@@H]2O)ccc2c1C[C@@H]1[C@@H]2CC=C2C[C@@H](O)CC[C@@]21C | nt | 43* | nt | nt | 8
CCc1ncc(CN2C3CCC2CC(O)(c2ccc(F)cc2)C3)cn1 (stereo not given) | nt | 12 | nt | nt | -56
Cc1cccc(N2C(=O)NC(=O)/C(=C\c3cc(C)n(-c4sc5c(c4C#N)CCCC5)c3C)C2=O)c1C | 3 | 18 | 1 | 1 | 1
O=C(NC(Cc1ccccc1)C(=O)N1CCC2(CC1)OCCO2)C1CCCCC1 (stereo not given) | -20 | 3 | -56 | 1 | 6
